Results filed as inconclusive are left out. Where a call stands in place of a potency, no number is given. The source made the active and inactive calls. Calls follow the shape of the dose curve; as a rule, active = well fitted cell-killing curve with a large enough effect; inconclusive = small, poorly fitted or top-dose-only effect; inactive = flat fitted curve, though single readings scatter.
Test: Cell Viability - LYMP2-008 (AID 980); also: nearly all actives have a fitted effect of over 60% in size
Conditions: LYMP2-008 lymphoblastoid cell viability, qHTS; series mostly up to 92.2 µM
Source text: NIH Chemical Genomics Center [NCGC]
NIH Molecular Libraries Screening Centers Network [MLSCN]
National Institutes of Environmental Health Sciences [NIEHS]
National Toxicology Program [NTP]
We have developed a 1536-well cell-based assay for quantitative high throughput screening (qHTS) against a number of cell lines to determine in vitro cytotoxicity of small molecules. This particular assay uses a human lymphoblastoid cell line (LYMP2-008) purchased from Coriell Institute for Medical Research.
NCGC Assay Protocol Summary:
The CellTiter-Glo luminescent cell viability assay (Promega) is a homogeneous method to measure the number of viable cells in culture. The end point readout of this assay is based on quantitation of intracellular ATP, an indicator of metabolic activity, using the luciferase reaction. Luciferase catalyzes the oxidation of beetle Luciferin to oxyluciferin and light in the presence of ATP. The luminescent signal is proportional to amount of ATP present.
Using the CellTiter-Glo luminescent cell viability assay, the amount of cellular ATP was measured in the lymphoblastoid cell line with complete culture medium following compound treatment for 24 hours. The assay was performed in opaque white Kalypsys 1536-well plates. In the screen, tetraoctylammonium bromide was used as positive control. Library compounds were measured for their ability to cause acute toxicity in the cell line, as reflected by a decrease in intracellular ATP levels, in a concentration-dependent manner. […] AC50 values were determined from concentration-response data modeled with the standard Hill equation.
qHTS protocol for CellTiter Glo lymphoblastoid cellular assay
[Step] [Parameter] [Value] [Description]
1. Reagent; 5 uL; 2500 lymphoblastoid cells/well
2. Time; 5 hr; 37 C incubation
4. Controls; 23 nL; Tetraoctylammonium bromide 6.4pM to 92 uM
5. Time; 24 hr; 37 C incubation
6. Reagent; 5 uL; CellTiter Glo reagent
7. Time; 30 min; Room Temperature
8. Detection; Luminescence; Viewlux plate reader
Keywords: cell viability, cytotoxicity, lymphoblastoid cell line, luminescence, NTPHTS, NTPHTS_NCGC, NIEHS, DSSTox, MLSMR, MLSCN, NIH Roadmap, qHTS, NCGC
Potency is read from the fitted curve at half-maximal effect.

Compound | Potency
Cc1cccc(C)c1N | inactive
O=C(O)C(Cl)Br (stereo not given) | inactive
Nc1cc(Cl)cc(C(=O)O)c1Cl | inactive
COc1ccccc1N | inactive
Nc1cc(Cl)ccc1Cl | inactive
C[N+](=O)[O-] | inactive
CC(C)[C@]12CC(=O)[C@H](C)[C@H]1C2 | inactive
CN(C)c1ccc(N)cc1 | 50.1 µM (active)
Cl/C=C\Cl | inactive
Nn1cnnc1 | inactive
CCCCOC(=O)c1ccccc1N | inactive
NNC(N)=S | inactive
C=CCc1cc(OC)c2c(c1)OCO2 | inactive
Oc1cc(Cl)ccc1Cl | inactive
N#CCCC#N | inactive
S=C1NCCN1 | inactive
CC(C)(Cl)[N+](=O)[O-] | inactive
O=NN1CCCCC1 | inactive
Cc1cnc[nH]1 | inactive
CCCCCc1cc(O)cc(O)c1 | inactive

Compound | Potency
FC(Cl)(Cl)Cl | inactive
[N-]=[N+]=[N-] | inactive
Cc1ccc(N)c(C)c1 | inactive
c1ccoc1 | inactive
CN(C)c1ccc(N=Nc2ccccc2)cc1 | inactive
Nc1c(Cl)cc([N+](=O)[O-])cc1Cl | inactive
N#CCBr | inactive
CCCCC(=O)Cl | inactive
Cc1coc2c1CCC(C)C2 (stereo not given) | inactive
Cc1ccc(N)cc1C | inactive
BrCC(Br)(Br)Br | 39.8 µM (active)
Cc1cc(N=Nc2ccccc2C)ccc1N | inactive
ClC(Br)Br | inactive
COC(C)(C)C | inactive
C1CC2OC2CC1C1CO1 (stereo not given) | inactive
O=S(=O)(O)F | inactive
ClC(Cl)C(Cl)Cl | inactive
C=CC(=O)OCCN(C)C | inactive
Cc1ccc([N+](=O)[O-])cc1 | inactive
Nc1cc(Cl)cc(Cl)c1 | inactive

— PubChem BioAssay (NCATS)
